DT40 TDP1 no CPT – qHTS for Inhibitors of human tyrosyl-DNA phosphodiesterase 1 (TDP1): qHTS in cells in absence of CPT. DT40 Tdp1-/- hTDP1 cells, no CPT, ATP luminescence, 48 h. Potency, µM (top dose mostly 46.2 µM), for the others: at the top dose activity change, negative = growth inhibition, usual class: inhibitors. hit rate 15% among 420,000; further: potency means the concentration at half of the fitted maximal effect; on the % scale 0 is the no-effect control and ±100 the full control effect; nearly all actives have a fitted effect of over 55% in size
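Chicken DT40 Tdp1-/- cells stably complemented with human TDP1 were seeded at 400 cells/well with DMSO in place of 20 nM camptothecin. After compound pinning, cells grew at least 48 hr at 37 °C; viability read by CellTiter-Glo luminescence.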
IL1B secr inh – qHTS for Inhibitors of Inflammasome Signaling: IL-1-beta AlphaLISA Primary Screen; activity change, % at 57.5 µM; AID 743279, 2014; THP-1 LPS/ATP IL-1B secretion, AlphaLISA, 16 h; active compounds read low; hit rate 4.7% among 360,000; in the data active means activity change below about -50%; inconclusive means mostly about -30% to -49%; further: on the % scale 0 is the no-effect control and ±100 the full control effect
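Secreted IL-1B measured by AlphaLISA bead assay after 16 h compound exposure of THP-1 cells; compounds (final up to 57.5 uM) added 1 h before LPS (250 ng/mL) and ATP (1.25 mM) stimulation; lower signal means less secretion.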
TDP1 cell CPT – qHTS for Inhibitors of human tyrosyl-DNA phosphodiesterase 1 (TDP1): qHTS in cells in presence of CPT | chicken DT40 Tdp1-/-;hTDP1 cells + 20 nM CPT, ATP luminescence, 48 h | hit rate 12% among 420,000 | Potency, µM (highest dose often 46.2 µM), for the others: at the top dose activity change, negative = growth inhibition, hits mostly inhibitors; further: potency means the concentration at half of the fitted maximal effect; on the % scale 0 is the no-effect control and ±100 the full control effect; nearly all actives have a fitted effect of over 55% in size
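Chicken DT40 Tdp1-/- cells stably complemented with human TDP1 were seeded at 400 cells/well in medium containing 20 nM camptothecin, exposed to pin-transferred compounds, and grown at 37 °C for at least 48 hr. Viability was read as ATP luminescence.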
TGFb SMAD3 inh – qHTS for Inhibitors of TGF-b; HepG2 CAGA-GFP TGF-b/SMAD3 reporter, GFP fluorescence, 18 h; TGF-beta stimulated, 500 pg/mL final; hit rate 1.2% among 410,000; AID 588855, 2011; Potency, µM (doses to about 46.1 µM), inactives show at the top dose activity, negative = inhibition, hits mostly inhibitors; further: potency means the concentration at half of the fitted maximal effect; on the % scale 0 is the no-effect control and ±100 the full control effect; nearly all actives have a fitted effect of over 65% in size
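Smad-responsive CAGA-GFP expression was quantified in HEPG2 cells exposed to compounds and 500 pg/mL final TGF-beta for 18 h at 37 degrees C; unstimulated wells defined full inhibition.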
ASM inhibitor – Inhibitors of Secretory Acid Sphingomyelinase (S-ASM): qHTS; Potency, µM (highest dose often 57.5 µM), for the others: at the top dose activity change, negative = inhibition, most hits filed as inhibitors; placental ASM, HMU-PC fluorogenic substrate, 60 min; hit rate 0.006% among 340,000; further: potency means the concentration at half of the fitted maximal effect
Target sequence (P17405 47-631 limits assumed): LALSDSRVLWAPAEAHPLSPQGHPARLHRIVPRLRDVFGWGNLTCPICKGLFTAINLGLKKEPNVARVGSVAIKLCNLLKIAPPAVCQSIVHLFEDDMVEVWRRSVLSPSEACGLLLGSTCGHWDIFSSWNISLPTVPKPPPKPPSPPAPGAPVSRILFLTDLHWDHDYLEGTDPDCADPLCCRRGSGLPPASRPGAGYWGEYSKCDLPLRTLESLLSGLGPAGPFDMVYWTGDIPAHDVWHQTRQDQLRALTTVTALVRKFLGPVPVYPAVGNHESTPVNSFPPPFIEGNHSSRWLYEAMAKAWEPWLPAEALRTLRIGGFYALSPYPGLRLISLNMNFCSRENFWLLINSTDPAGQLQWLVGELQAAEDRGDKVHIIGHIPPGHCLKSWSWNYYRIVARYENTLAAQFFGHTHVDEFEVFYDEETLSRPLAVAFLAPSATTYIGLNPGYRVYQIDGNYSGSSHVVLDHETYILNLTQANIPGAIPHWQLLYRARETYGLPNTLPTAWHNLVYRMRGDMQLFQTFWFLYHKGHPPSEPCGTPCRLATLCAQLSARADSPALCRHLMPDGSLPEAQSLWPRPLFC
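Fluorescence read-out (Ex 386 nm, Em 447 nm) after stopping the reaction at pH 10. Enzyme: ASM from human placenta; substrate HMU-PC0, 9 uM final; 60 min, 37 °C. Compound preincubation 10 min, ambient temperature.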
HepG2 viability – qHTS for Inhibitors of TGF-b: Cytotox Counterscreen | HepG2 CAGA-GFP viability, ATP luminescence, 18 h | Potency, µM (highest dose often 46.1 µM), without a hit: at the highest dose activity change, negative = cytotoxicity, hits mostly cytotoxic | hit rate 0.76% among 410,000; further: potency means the concentration at half of the fitted maximal effect
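HepG2 CAGA-GFP cells (1000/well, DMEM with 1% FBS) received compound, then TGF-beta at 500 pg/mL final, and were incubated 18 hours at 37 degrees C. Viability was read by CellTiter-Glo luminescence. Media-only wells were set as complete cell-killing and DMSO as no toxicity.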
An asterisk follows results filed as active; ? = inconclusive; / = no result shown; [ ] = another dose, or the depositor's remark. Hits are enriched below; roughly 19% of the tested compounds scored in any of these assays. Unless noted, the call rests on the fitted dose curve; in most records, active means well fitted curve in the direction sought with a large enough effect; inconclusive means small, poorly fitted or top-dose-only effect, or another doubt; inactive means no such curve, though single readings can be large; an effect the other way counts as inactive or inconclusive.

SMILES | DT40 TDP1 no CPT | IL1B secr inh | TDP1 cell CPT | TGFb SMAD3 inh | ASM inhibitor | HepG2 viability
O=c1cc2nc(-c3ccccc3F)nc(SCc3ccc(Br)cc3)n2[nH]1 | 11.6µM* | / | 18.4µM* | ? | / | -38.4%
CCC(C)Nc1nc(-c2ccc3c(c2)NC(=O)CO3)cs1 (stereo not drawn) | ? | -2.4 | 23.1µM* | ? | -6.0% | -9.1%
Cn1cc(C=C2C(=O)CC(C)(C)CC2=O)c2ccccc21 | 5.2% | 8.7 | -22.6% | -4.2% | 2.2% | -11.3%
Clc1nc(Nc2ccc(N3CCOCC3)cc2)c2ccccc2n1 | ? | -64.2* | ? | -0.7% | -1.0% | 6.4%
CCOC(=O)c1[nH]c(C)c(C(=O)Nc2cc(OC)ccc2OC)c1C | 0.562µM* | 75.8 | 0.794µM* | 5.3% | -1.2% | -3.1%
CCN(C(=O)Cn1cc(C(F)(F)F)ccc1=O)C1CCS(=O)(=O)C1 (stereo not drawn) | -5.0% | -5.1 | -1.3% | 10.8% | / | 38.9%
COc1cc2c(cc1OC)C(=O)N1[C@H]3c4cc(C)ccc4OC[C@@H]3[C@H](c3ccccc3)[C@]1(C)C(=O)N2 | 20.6µM* | -50.5* | 18.4µM* | -5.2% | 4.5% | 1.8%
O=c1ccn(Cc2ccccc2)c(SCc2ccccc2)n1 | ? | -13.8 | -4.3% | -25.8% | 1.4% | -4.4%
COc1ccc(CN(C)C(=O)c2cc(-c3ccc(OC)c(OC)c3)nc3ccccc23)c(OC)c1 | 18.4µM* | -3.2 | 16.4µM* | -14.7% | 68.9% | -26.0%
CC(C)c1ccccc1NC(=O)COC(=O)Cc1c[nH]c2ccccc12 | -10.5% | 0.0 | 0.082µM* | ? | 3.9% | -6.7%
O=C(Nc1ccccc1)Nc1ccc2nnsc2c1 | 16.4µM* | -95.1* | 20.6µM* | ? | -1.2% | -17.7%
C#CCN(C[C@H]1[C@H](OC(=O)Nc2cccs2)[C@H](OC(=O)Nc2cccs2)C[C@H]2C(=O)N(c3ccccc3)C(=O)[C@@H]12)S(=O)(=O)c1ccc(C)cc1 | -2.3% | -15.3 | 1.5% | -0.7% | / | 0.0%
O=C(N/N=C/c1cc([N+](=O)[O-])ccc1O)c1cccc(N2CCCC2=O)c1 | 10.3µM* | 161.9 | 14.6µM* | 4.2% | -11.8% | -16.1%
COc1ccc2cc(C(=O)C3CCCN(C(=O)c4snnc4C)C3)ccc2c1 (stereo not drawn) | 23.1µM* | ? | 16.4µM* | ? | 1.1% | -66.5%
CCN(CC(=O)Nc1c(F)cccc1F)C(=O)c1cc([N+](=O)[O-])ccc1N1CCCCC1 | -24.0% | -13.1 | -16.9% | ? | / | -2.5%
CCOc1cc(-c2ccc(OC(=O)c3ccccc3F)cc2)cc(=O)c2c(C)oc(C)c12 | 13µM* | / | 13µM* | -1.4% | / | -6.8%
COc1cc(OC)c2c(-c3cccc(-c4ccc(N(C)C)cc4)c3)cc(=O)oc2c1 | 1.16µM* | 64.6 | 1.84µM* | 1.12µM* | -14.2% | -7.0%
Cc1ccc(S(=O)(=O)N2CCN(CCc3ccncc3)CC2)cc1 | ? | 23.5 | -22.9% | 2.5% | -2.9% | 0.1%
CC1=C(C(=O)Nc2ccc(C)cc2Cl)C2(CCCCCC2)OC1=O | ? | / | ? | -23.6% | / | -7.7%
Cc1cccn2c(=O)c(C=O)c(Nc3ccccc3)nc12 | ? | 24.7 | -27.0% | -3.6% | -2.1% | -2.0%
COc1ccc(NC(=O)Nc2ccc3nccnc3c2)cc1 | 20.6µM* | -29.6 | 25.9µM* | -2.8% | -2.0% | -14.1%
O=C(O)c1cccc(-n2cnc3cccnc32)c1 | -11.9% | / | -0.9% | / | / | 11.5%
COc1ccc(C(=O)OCC(=O)N2CCc3ccccc3C2)cc1OC | -18.1% | -0.4 | ? | 9.7% | 3.0% | 12.0%
O=C1C2C3C=CC(c4ccccc4)(C2C(=O)N1c1cccc(Cl)c1)C1C(=O)N(c2cccc(Cl)c2)C(=O)C31 (stereo not drawn) | 14.6µM* | -2.7 | 14.6µM* | ? | -11.6% | -0.2%
COc1cccc(CN(C)C(=O)c2cc(COc3ccc(-n4cncn4)cc3)on2)c1 | 18.4µM* | 5.6 | 20.6µM* | -26.2% | -0.5% | -8.2%
SMILES | DT40 TDP1 no CPT | IL1B secr inh | TDP1 cell CPT | TGFb SMAD3 inh | ASM inhibitor | HepG2 viability
O=C1CSC(=S)N1Cc1cccnc1 | 4.61µM* | -83.7* | 4.61µM* | 7.94µM* | -1.2% | -26.3%
c1ccc2c(c1)ccc1[nH]c3c(c12)CCCC3 | ? | -9.9 | -19.7% | -8.3% | -23.1% | -20.2%
CN(c1ccc(OC(=O)c2ccc(-n3cncn3)c([N+](=O)[O-])c2)cc1)S(=O)(=O)c1ccccc1 | -20.1% | -9.5 | -24.5% | -2.8% | 0.3% | 8.0%
O=C(CNC(=O)C1CCCCC1)OCC(=O)c1ccc(C2CCCCC2)cc1 | ? | / | ? | 6.6% | / | -4.1%
Cc1c(C(=O)N2CCCC(C)C2)sc2ncnc(NCCN3CCCCC3)c12 (stereo not drawn) | -23.9% | / | -2.5%[9.04 µM] | / | / | /
Cc1cc(C)c2oc(-c3cccc(NC(=O)c4ccc(Br)o4)c3)nc2c1 | ? | / | ? | -18.6% | / | -2.1%
O=C1C[C@H]2C=CCc3cccc(c32)CN1Cc1ccc(Cl)cc1 | 12.6µM* | / | ? | 10µM* | / | -58.8%
CC1CC(=O)N(c2ccc(NCCc3ccc(O)cc3)c([N+](=O)[O-])c2)C1=O (stereo not drawn) | 14.6µM* | -1.1 | 16.4µM* | -14.1% | -16.5% | 5.5%
NS(=O)(=O)c1cc(C(=O)Nc2ccc3c(c2)CCC3)ccc1Cl | ? | -67.6* | -3.1% | -13.3% | -4.5% | -9.7%
Cc1ccc(CNc2nc(CN3CCNC(=O)C3)nc3ccccc23)o1 | -21.8% | / | ? | / | / | /
O=c1cnn(-c2ccc(Cl)cc2Cl)c(-c2ccccc2)c1 | 23.1µM* | -17.4 | ? | -19.6% | -6.1% | -20.1%
CC(C(=O)O)c1ccc(/C=C2\CCCCC2=O)cc1 (stereo not drawn) | -7.0% | / | -14.8% | / | / | /
COc1ccc(Cl)cc1NC(=O)Cn1c(=O)n2nc(-c3ccccc3)nc2c2ccccc21 | -23.7% | / | -4.9% | -40.8% | / | -24.1%
COc1ccc(C2C(C#N)=C(N)Oc3c2oc(CO)cc3=O)cc1 (stereo not drawn) | 31.2% | -5.5 | -13.1% | 12.7% | -0.8% | -0.9%
CC1(C)OC(=O)C2=C(C[C@@H](CCOCc3ccccc3)O[C@H]2c2ccc(F)cc2)O1 | ? | 6.6 | ? | -0.6% | / | -26.0%
CC1CCN(c2ccc(-c3cccc(NC(=O)c4ccco4)c3)nn2)CC1 | ? | -78.3* | ? | 16.4% | -5.3% | -8.4%
CSc1ccccc1C(=O)NCC1Cc2cc(F)cc(-c3cnccn3)c2O1 (stereo not drawn) | ? | / | 20.6µM* | / | / | /
COc1ccc(C(=O)Nc2ccc3nc(N4CCN(C)CC4)cc(C)c3c2)c(OC)c1 | ? | -86.3* | ? | ? | 284.9% | -53.9%
COc1ccc(Nc2nnc(-c3ccc(C)c(S(=O)(=O)N4CCN(C)CC4)c3)c3ccccc23)cc1 | ? | / | ? | 14.1µM* | / | 24.7%
